Screening results from PubChem.
A selection: hits, their analogues and other compounds. The true share with any hit is near 3.2%.
SSB-PriA inh – blocks PriA binding to SSB C-terminal tail; AlphaScreen SSBct-PriA binding, biotinylated peptide; inhibition, % at 33 µM; actives 0.6% (n = 430,000); AID 1272365; in the data active = inhibition mostly above about 37%, no sharp cut-off; inactive = mostly below about 20%
Mtb UGM inh – blocks M. tuberculosis UGM enzyme | P9WIQ1 | purified UGM, fluorescence polarization probe displacement | inhibition, % at 10 µM | actives 0.06% (n = 320,000); in the data active = inhibition above about 10%, passing the limit was not always enough; inconclusive = no clear call, values can overlap the other calls
Rv3671c protease – inhibits the M. tuberculosis serine protease Rv3671c; inhibition, % at 5.96 µM; actives 0.048% (n = 320,000); P9WHR9; in the data active = inhibition above about 38%;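 note: extracellular domain of Rv3671c used as enzyme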
Mtb betalactam – beta-lactam sensitization of Mtb H37Rv; M. tuberculosis H37Rv growth with meropenem, percent inhibition; actives 0.27% (n = 330,000); inhibition, % at 25 µM; call rule not given here;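 note: growth measured after seven days incubation then overnight dye step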
GDH-TPI counter – GDH-TPI coupled enzyme inhibition counter-screen; GDH-TPI coupled enzyme counterscreen, NADH absorbance; inhibition, % at 4.8 µM; actives 1.2% (n = 360,000); AID 588335; in the data active = inhibition above about 30%
Mtb FBA inh – inhibits M. tuberculosis FBA enzyme; actives 2.3% (n = 360,000); inhibition, % at 1 µM; purified M. tuberculosis FBA, fluorescence read-out; in the data active = inhibition above about 27%
Target sequence (P9WQA3 whole entry, looked up): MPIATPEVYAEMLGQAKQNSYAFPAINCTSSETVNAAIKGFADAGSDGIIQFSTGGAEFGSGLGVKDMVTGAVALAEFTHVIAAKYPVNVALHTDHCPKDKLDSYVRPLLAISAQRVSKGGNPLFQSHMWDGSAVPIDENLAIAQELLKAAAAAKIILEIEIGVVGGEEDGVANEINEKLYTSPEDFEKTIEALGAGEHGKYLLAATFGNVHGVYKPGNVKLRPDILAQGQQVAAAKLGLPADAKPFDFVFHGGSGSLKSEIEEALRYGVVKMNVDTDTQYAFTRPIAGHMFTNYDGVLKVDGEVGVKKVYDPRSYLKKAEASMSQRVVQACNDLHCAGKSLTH
Hits are given with their value; . = inactive; ? = inconclusive; / = not tested or not shown; + = active, no number; ! = a repeat was not active.

SMILES	SSB-PriA inh	Mtb UGM inh	Rv3671c protease	Mtb betalactam	GDH-TPI counter	Mtb FBA inh
Cc1ccc(C2CC(=O)Nc3c2ccc2ccccc32)cc1[N+](=O)[O-] (stereo not given)	42	.	.	.	.	.
O=C(NCCC1=CCCCC1)c1ccc(-n2cncn2)nn1	.	/	/	/	/	/
COc1cc2oc3ccccc3c(=O)c2cc1OC	.	.	.	.	.	+
O=c1oc2cc(O)ccc2c2c1CCCC2	.	.	.	.	.	+
CCCC1C(C#N)=C(N)Oc2cc(C)n(C)c(=O)c21 (stereo not given)	.	.	.	.	.	114
Cc1ccc(S(=O)(=O)N2CCN(C(=O)N3CCCC3)CC2)cc1C	.	/	/	/	/	/
Cc1cc(Nc2c(C)n(C)n(-c3ccccc3)c2=O)nc(-n2cc([N+](=O)[O-])cn2)n1	.	/	/	/	/	/
Cc1cc(=O)n(CC(=O)NCc2ccc(F)cc2F)c(N)n1	.	/	/	/	/	/
CCO/C(C)=N/n1c2nc3ccccc3nc2c2c(=O)n(Cc3ccccc3Cl)c(C)nc21	/	.	.	.	33	.
CCOC(=O)c1ccccc1NC(=O)COC(=O)CSCC(=O)Nc1cc(C)on1	.	.	.	.	.	.
Cc1nnc(C2CCCN(C(=O)CC(C)(C)C)C2)s1 (stereo not given)	.	/	/	/	/	/
CCC(=O)Nc1cccc(-c2cnc3ccccc3n2)c1	.	.	.	.	30.6	.
O=C(NCC(c1cccc2ccccc12)N1CCCC1)C(=O)Nc1ccc2c(c1)OCCO2 (stereo not given)	48	/	/	/	/	/
COc1c2ccoc2c(OC[C@@H](OC(C)=O)C(C)(C)O)c2oc(=O)ccc12	.	.	.	.	.	.
O=[N+]([O-])c1cccc(CNc2ccc3c(c2)CCC3)c1	69	.	.	.	.	.
CCCc1c(C(=O)Nc2ccccc2F)nnn1-c1ccccc1	.	/	/	/	/	/
COc1cc(C(=O)NN=Cc2ccc(N(CCCl)CCCl)cc2)cc(OC)c1OC	.	/	/	/	60.8	.
O=C(O)/C(=C/c1ccco1)NC(=O)c1ccccc1	.	.	.	.	.	.
CC(C)c1ccc(NC(=O)CCCOc2ccc(Cl)cc2)cc1	.	/	/	/	/	/
COc1cn(CC(=O)Nc2cccc(C)c2C)c(CN2CCCCCC2)cc1=O	.	/	/	/	/	/
Cc1cccc(C(=O)Nc2ccc(C(=O)N/N=C/c3ccc(C)o3)cc2)c1	/	.	.	.	41	.
O=C(N/N=C/C=C\c1cccc([N+](=O)[O-])c1)c1ccccn1	/	.	.	.	34	.
CCc1ccc(/C=C(/C#N)C(N)=S)cc1	38.0!	.	.	.	.	.
N#C/C(=C\c1ccc[nH]1)C(=O)NC1CC1	.	.	.	.	32	.
CC(=O)Nc1ccc(S(=O)(=O)N=C2SCCN2S(=O)(=O)c2ccc(NC(C)=O)cc2)cc1	.	/	/	/	/	/
SMILES	SSB-PriA inh	Mtb UGM inh	Rv3671c protease	Mtb betalactam	GDH-TPI counter	Mtb FBA inh
Cc1cc(C)nc(Nc2cccc(C(F)(F)F)c2)n1	.	.	.	.	.	.
COc1ccc(OC)c(S(=O)(=O)NCCCn2ccnc2)c1	.	.	.	.	.	.
CCOc1ccc(CC(=O)NN=Cc2sccc2C)cc1	.	/	/	/	/	/
CCCCN(C)CCNC(=O)c1cc2cc3ccc(OC)cc3nc2o1	.	.	.	.	.	+
COc1ccc(NC(=O)C2CC(=O)NC(=N/N=C/c3ccccc3)S2)cc1 (stereo not given)	.	/	/	/	/	/
COc1ccc(C=NNC(=S)NN=Cc2ccc(OC)c(OC)c2)cc1OC	.	/	/	/	64	.
O=C(CN1C(=O)S/C(=C\c2ccccc2F)C1=O)NC1C=CS(=O)(=O)C1 (stereo not given)	.	.	.	.	31	.
COc1ccc(Nc2nnc(-c3ccc(C)cc3)c3ccccc23)cc1C(=O)N1CCCCC1	.	.	.	.	.	.
Cn1c(C(=O)c2ccccc2[N+](=O)[O-])nc2ccccc21	39.0!	.	.	.	.	.
COc1cn2c(cc1=O)C(=O)N(CCNC(=O)c1ccc(C(F)(F)F)cc1)CC2	.	/	/	/	/	/
c1ccc(-c2nccc(-c3ccco3)n2)nc1	72	.	.	.	.	.
CCC(NC(=O)Cc1c(C)c2cc3c(cc2oc1=O)OC(C)(C)CC3)C(=O)O (stereo not given)	.	.	.	.	.	+
O=c1[nH]c(-c2ccccn2)cs1	63	/	/	/	/	/
CCOc1c(C)cnc2c1c(=O)n(Cc1ccccc1Cl)c(=O)n2C	.	.	.	.	.	.
COc1c2ccoc2nc2c(OC)c(OCC(OC(C)=O)C(C)(C)O)ccc12 (stereo not given)	.	.	.	.	.	130
c1cc(-c2ccc(N3CCOCC3)cc2)n2ccnc2c1	/	/	/	/	.	+
Cn1cc(S(=O)(=O)NC[C@H](O)C2CCCCC2)cn1	.	/	/	/	/	/
O=C(NCC(c1ccco1)N1CCc2ccccc2C1)C1CCCCC1 (stereo not given)	.	/	/	/	/	/
Cc1nnc(NC(=O)CSc2ccc(NC(=O)c3cccs3)nn2)s1	.	/	/	/	/	/
O=C(Cn1nc(-c2ccco2)c2sc(N3CCCC3)nc2c1=O)Nc1cccc(F)c1	.	/	/	/	/	/
O=C(c1cc2ccccc2[nH]1)N1CC(S(=O)(=O)C2CCCCC2)C1	.	/	/	/	/	/
CN(C)CCN(C(=O)c1cc(-c2ccccc2)on1)c1nc2c(C(F)(F)F)cccc2s1	.	/	/	/	/	/
CCn1cc(C(=O)N2CCN(c3ccc(OC)cc3)CC2)c2cc(OC)c(OC)cc2c1=O	.	.	.	.	.	.
Cc1c(C)c2c(OCC(=O)N3CCC(O)CC3)cc3c(c2oc1=O)CCC(C)(C)O3	.	.	.	.	31	+
COc1ccccc1NC(=O)C1=C(C)N(c2ccccc2)C(=S)NC1c1cccc(C(F)(F)F)c1 (stereo not given)	.	.	.	.	.	.
SMILES	SSB-PriA inh	Mtb UGM inh	Rv3671c protease	Mtb betalactam	GDH-TPI counter	Mtb FBA inh
COc1cccc(/C=C2/SC(=O)N(CC(=O)N3CCc4ccccc4C3)C2=O)c1OCC(=O)O	.	.	.	.	32	.
COc1ccc(Nc2nc(Nc3ccc(OC)cc3)nc(N3CCN(c4nc(Cl)nc(N(c5ccccc5)c5ccccc5)n4)CC3)n2)cc1	.	/	/	/	/	/
CCOc1ccc(S(=O)(=O)NCC(c2cccn2C)N2CCc3ccccc3C2)cc1 (stereo not given)	.	/	/	/	/	/
COc1ccc(S(=O)(=O)Cc2nc(-c3ccccc3Br)no2)cc1	.	/	/	/	/	/
CCOC(=O)/C(C#N)=C1/C=CN(C)C=N1	.	.	.	.	50.3	.
O=C(Nc1ccccc1Cl)Nc1ccccc1Cc1nc(-c2ccco2)no1	.	/	/	/	/	/
CCn1cc(/C=C(\NC(=O)c2ccc(OC)cc2)C(=O)N2CCOCC2)c2ccccc21	.	.	.	.	38	.
O=C(Nc1ccc(C(=O)O)cc1)/C(=C\c1ccco1)NC(=O)c1ccc(Br)cc1	/	/	/	/	40.2	.
CC(=O)Nc1ccc(C(C)=NNC(=O)c2ccncc2)cc1	.	/	/	/	/	/
Cc1cccc(NC(=S)NN=Cc2c[nH]c3ccccc23)c1	.	/	/	/	/	/
Cc1cc(N2CCN(C)CC2)nc2ccc(NC(=O)CCC(=O)NCCC3=CCCCC3)cc12	.	.	.	.	.	.
CC(=O)N1CCN(C(=O)CCc2csc(NC(=O)Nc3ccccc3)n2)CC1	.	/	/	/	/	/
CN(C)c1ccc(C=NN2C(=O)CSC2=S)c(Cl)c1	/	/	/	/	36	.
COc1cc(C)c(/C=C/C(C)=C/C=C/C(C)=C/C(=O)O)c(C)c1C	.	.	.	.	61	.
Cc1cc(NCc2ccco2)nc2cc(O)ccc12	.	.	.	.	.	124
CCOc1nc(-c2ccccc2)ccc1-c1noc(COc2ccccc2)n1	.	.	.	.	.	.
C=CCn1cc(-c2ccc(Cl)cc2)cc(C#N)c1=O	.	.	.	.	.	.
